Laboratory results: PubChem BioAssay AID1159580 (chemical genetic matrix, 2015)
Where “and” joins values, the source holds several entries; their conditions need not be identical. Equal values may be shown once. Hit rate of the full screen: of about 5,500 compounds, about 2,000 (36%) were called active. Another 18% or so got no clear call; they are omitted. No stated cut-off is given here; in the data, active means normalized growth mostly below about 0.91 (no sharp cut-off); inconclusive means no clear call, values can overlap the other calls; inactive means mostly above about 0.92. Some of the results follow.

Assay: chemical genetic growth profiling, strain panel (AID 1159580);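 further: tested at 20 µM; growth read once vehicle control cultures reached saturation at 30 °C; 1 = growth at the plate median or of vehicle wells; lower values mean less growth of the strain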
Conditions: S. cerevisiae deletion strains, growth OD

Measured: normalized growth

COc1cc(-c2coc3cc(OC)c(OC)c(OC)c3c2=O)cc(OC)c1OC
inactive: locus YAL013W, strain DEP1, hits give low values 0.994 | locus YAL021C, strain ccr4, hits give low values 1 | locus YAL026C, strain drs2, hits give low values 1.01 | locus YAL030W, strain snc1, hits give low values 1.01 | locus YBL061C, strain skt5, hits give low values 0.996 | locus YBR009C, strain hhf1, hits give low values 0.993 | locus YBR021W, strain FUR4, hits give low values 1.02 | locus YBR023C, strain chs3, hits give low values 0.991 | locus YBR171W, strain sec66, hits give low values 0.99 | locus YBR229C, strain ROT2, hits give low values 1 | locus YBR231C, strain swc5, hits give low values 0.969 | locus YBR279W, strain paf1, hits give low values 1.01 | locus YCL011C, strain gbp2, hits give low values 1 | locus YCL016C, strain dcc1, hits give low values 0.987 | locus YCL029C, strain bik1, hits give low values 0.973 | locus YCL061C, strain MRC1, hits give low values 1.01 | locus YCL069W, strain vba3, hits give low values 1.01 | locus YCR088W, strain abp1, hits give low values 1.01 | locus YDL005C, strain med2, hits give low values 0.996 | locus YDL035C, strain GPR1, hits give low values 1.03 | locus YDL040C, strain nat1, hits give low values 0.995 | locus YDL074C, strain BRE1, hits give low values 1.02 | locus YDL101C, strain DUN1, hits give low values 0.981 | locus YDL185W, strain tfp1, hits give low values 0.968 | locus YDL192W, strain arf1, hits give low values 1.03 | locus YDR001C, strain nth1, hits give low values 0.999 | locus YDR069C, strain doa4, hits give low values 1.01 | locus YDR101C, strain arx1, hits give low values 1.06 | locus YDR137W, strain rgp1, hits give low values 1.01 | locus YDR159W, strain sac3, hits give low values 0.947 | locus YDR162C, strain NBP2, hits give low values 1.03 | locus YDR195W, strain ref2 0.963 | locus YDR297W, strain sur2, hits give low values 1.01 | locus YDR318W, strain mcm21, hits give low values 0.993 | locus YDR334W, strain swr1, hits give low values 0.994 | locus YDR335W, strain msn5, hits give low values 1 | locus YDR388W, hits give low values 0.985 | locus YDR392W, strain spt3, hits give low values 0.888 | locus YDR502C, strain sam2, hits give low values 0.985 | locus YEL003W, strain gim4, hits give low values 0.992 | locus YEL037C, strain rad23, hits give low values 1 | locus YEL061C, strain CIN8 (second series), hits give low values 1 | locus YEL061C, strain CIN8, hits give low values 0.994 | locus YER015W, strain faa2, hits give low values 1 | locus YER016W, strain bim1, hits give low values 0.999 | locus YER110C, hits give low values 0.968 | locus YER111C, strain swi4, hits give low values 0.989 | locus YER155C, strain BEM2 (second series), hits give low values 0.968 | locus YER155C, strain BEM2, hits give low values 0.984 | locus YER167W, strain BCK2, hits give low values 1 | locus YFR010W, strain ubp6, hits give low values 0.996 | locus YGL078C, strain dbp3, hits give low values 0.975 | locus YGL086W, strain mad1, hits give low values 1.01 | locus YGL167C, strain pmr1, hits give low values 1 | locus YGL173C, strain kem1, hits give low values 1 | locus YGL227W, strain vid30, hits give low values 0.99 | locus YGL240W, strain doc1, hits give low values 0.987 | locus YGL248W, strain PDE1, hits give low values 0.965 | locus YGL253W, strain hxk2, hits give low values 0.996 | locus YGR135W, strain pre9, hits give low values 0.952 | locus YGR252W, strain gcn5, hits give low values 1.01 | locus YHR013C, strain ard1, hits give low values 0.996 | locus YHR027C, strain rpn1, hits give low values 0.997 | locus YHR030C, strain SLT2, hits give low values 0.997 and 1.06 | locus YHR079C, strain IRE1 (second series), hits give low values 0.992 | locus YHR079C, strain IRE1, hits give low values 1.02 | locus YHR094C, strain hxt1, hits give low values 1 | locus YHR129C, strain ARP1, hits give low values 0.996 | locus YHR142W, strain chs7, hits give low values 0.994 | locus YHR200W, strain rpn10, hits give low values 1.01 | locus YIL066C, strain RNR3, hits give low values 1 | locus YIL073C, strain SPO22, hits give low values 0.921 | locus YIL125W, strain kgd1, hits give low values 1.01 | locus YIR030C, strain dcg1, hits give low values 0.989 | locus YJL092W, strain hpr5, hits give low values 1.01 | locus YJL095W, strain BCK1 (second series), hits give low values 1 | locus YJL095W, strain BCK1, hits give low values 0.986 and 1.07 | locus YJL115W, strain asf1, hits give low values 1 | locus YJL129C, strain trk1, hits give low values 0.988 | locus YJL134W, strain LCB3, hits give low values 1 | locus YJL154C, strain vps35, hits give low values 0.99 | locus YJL164C, strain tpk1, hits give low values 1 | locus YJL166W, strain qcr8, hits give low values 0.999 | locus YJL168C, strain set2, hits give low values 0.993 | locus YJL187C, strain SWE1 (second series), hits give low values 0.968 | locus YJR043C, strain POL32, hits give low values 1.04
